# Columns and labels:
# [1] = molecular target: Mast/stem cell growth factor receptor Kit (Homo sapiens) (UniProt P10721); details: at 1 µM
# [2] = test system: Mast/stem cell growth factor receptor Kit (Homo sapiens), P10721 [D816V]; details: at 0.1 µM
# [3] = test system: Mast/stem cell growth factor receptor Kit (Homo sapiens), P10721 [D816V]; details: at 1 µM
# [4] = test system: Mast/stem cell growth factor receptor Kit (Homo sapiens), P10721 [T670I]; details: at 0.1 µM
# [5] = test system: Mast/stem cell growth factor receptor Kit (Homo sapiens), P10721 [T670I]; details: at 1 µM
# [6] = test system: Mast/stem cell growth factor receptor Kit (Homo sapiens), P10721 [V560G]; details: at 0.1 µM
# [7] = test system: Mast/stem cell growth factor receptor Kit (Homo sapiens), P10721 [V560G]; details: at 1 µM
# [8] = molecular target: Tyrosine-protein kinase Lck (Homo sapiens) (UniProt P06239); details: at 0.1 µM
# [9] = molecular target: Tyrosine-protein kinase Lck (Homo sapiens) (UniProt P06239); details: at 1 µM
# [10] = molecular target: Leukocyte tyrosine kinase receptor (Homo sapiens) (UniProt P29376); details: at 0.1 µM
# [11] = molecular target: Leukocyte tyrosine kinase receptor (Homo sapiens) (UniProt P29376); details: at 1 µM
# [12] = molecular target: Tyrosine-protein kinase Lyn (Homo sapiens) (UniProt P07948); details: at 0.1 µM
# [13] = molecular target: Tyrosine-protein kinase Lyn (Homo sapiens) (UniProt P07948); details: at 1 µM
# [14] = molecular target: Tyrosine-protein kinase Lyn (Homo sapiens) (UniProt P07948); details: at 0.1 µM; remark: listed apart in the source
# [15] = molecular target: Tyrosine-protein kinase Lyn (Homo sapiens) (UniProt P07948); details: at 1 µM; remark: listed apart in the source
# [16] = molecular target: T1, Tyrosine-protein kinase Mer (Homo sapiens) (UniProt Q12866); details: at 0.1 µM
# T1 sequence (whole entry): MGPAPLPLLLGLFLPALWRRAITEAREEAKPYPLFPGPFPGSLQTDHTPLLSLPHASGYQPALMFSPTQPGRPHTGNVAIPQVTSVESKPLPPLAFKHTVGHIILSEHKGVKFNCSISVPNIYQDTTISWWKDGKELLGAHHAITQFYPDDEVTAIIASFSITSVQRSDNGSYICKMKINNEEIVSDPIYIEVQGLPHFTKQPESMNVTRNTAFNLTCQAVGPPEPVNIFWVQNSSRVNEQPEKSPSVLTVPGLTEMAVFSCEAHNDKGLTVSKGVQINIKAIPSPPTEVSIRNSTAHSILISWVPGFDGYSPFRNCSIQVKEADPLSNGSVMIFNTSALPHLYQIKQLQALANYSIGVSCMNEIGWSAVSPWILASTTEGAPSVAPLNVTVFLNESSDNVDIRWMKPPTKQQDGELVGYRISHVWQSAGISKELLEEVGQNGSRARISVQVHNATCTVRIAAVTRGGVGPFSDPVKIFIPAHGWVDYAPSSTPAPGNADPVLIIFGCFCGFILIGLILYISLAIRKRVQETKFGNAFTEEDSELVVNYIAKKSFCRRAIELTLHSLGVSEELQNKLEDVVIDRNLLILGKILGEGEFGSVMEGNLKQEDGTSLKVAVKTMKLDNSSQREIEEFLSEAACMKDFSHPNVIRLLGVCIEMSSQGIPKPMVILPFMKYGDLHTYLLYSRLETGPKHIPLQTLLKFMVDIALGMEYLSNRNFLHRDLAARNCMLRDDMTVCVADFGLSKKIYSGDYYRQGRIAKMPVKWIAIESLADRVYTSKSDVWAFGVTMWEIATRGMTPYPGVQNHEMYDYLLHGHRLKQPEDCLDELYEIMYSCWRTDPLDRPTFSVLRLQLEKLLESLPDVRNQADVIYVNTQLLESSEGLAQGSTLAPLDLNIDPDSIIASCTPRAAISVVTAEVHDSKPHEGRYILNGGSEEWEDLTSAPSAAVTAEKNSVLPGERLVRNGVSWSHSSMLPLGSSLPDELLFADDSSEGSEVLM
# [17] = molecular target: T1, Tyrosine-protein kinase Mer (Homo sapiens); details: at 1 µM
# [18] = molecular target: Hepatocyte growth factor receptor (Homo sapiens) (UniProt P08581); details: at 0.1 µM
# [19] = molecular target: Hepatocyte growth factor receptor (Homo sapiens) (UniProt P08581); details: at 1 µM
# [20] = molecular target: T2, Muscle, skeletal receptor tyrosine-protein kinase (Homo sapiens) (UniProt O15146); details: at 0.1 µM;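 note: values are mean inhibition of MuSK from the GSK PKIS kinase screening panel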
# T2 sequence (whole entry): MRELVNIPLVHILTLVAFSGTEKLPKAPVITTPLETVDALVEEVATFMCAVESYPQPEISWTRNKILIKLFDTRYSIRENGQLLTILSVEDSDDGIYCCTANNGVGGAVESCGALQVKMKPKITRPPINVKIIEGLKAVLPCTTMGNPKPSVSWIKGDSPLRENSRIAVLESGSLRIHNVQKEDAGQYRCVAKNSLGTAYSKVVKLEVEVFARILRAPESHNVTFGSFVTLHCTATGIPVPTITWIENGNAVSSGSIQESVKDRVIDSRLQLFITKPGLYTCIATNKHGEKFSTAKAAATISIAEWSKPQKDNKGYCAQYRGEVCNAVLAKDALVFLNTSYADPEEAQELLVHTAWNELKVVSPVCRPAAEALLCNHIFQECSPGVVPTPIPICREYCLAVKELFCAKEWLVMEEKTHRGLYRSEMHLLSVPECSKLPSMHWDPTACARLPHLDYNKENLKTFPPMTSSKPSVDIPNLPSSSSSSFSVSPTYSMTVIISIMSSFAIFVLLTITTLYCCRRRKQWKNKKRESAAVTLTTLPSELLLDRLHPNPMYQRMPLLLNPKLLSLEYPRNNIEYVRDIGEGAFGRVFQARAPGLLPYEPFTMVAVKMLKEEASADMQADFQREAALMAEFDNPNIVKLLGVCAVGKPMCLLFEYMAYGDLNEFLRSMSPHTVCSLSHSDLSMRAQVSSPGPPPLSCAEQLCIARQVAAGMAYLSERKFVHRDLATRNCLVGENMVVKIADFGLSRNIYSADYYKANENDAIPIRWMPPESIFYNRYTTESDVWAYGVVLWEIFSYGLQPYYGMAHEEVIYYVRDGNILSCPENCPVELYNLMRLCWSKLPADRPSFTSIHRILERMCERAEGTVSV
# Chain of Mast/stem cell growth factor receptor Kit (Homo sapiens), P10721 [V560G] (P10721 whole entry V560G): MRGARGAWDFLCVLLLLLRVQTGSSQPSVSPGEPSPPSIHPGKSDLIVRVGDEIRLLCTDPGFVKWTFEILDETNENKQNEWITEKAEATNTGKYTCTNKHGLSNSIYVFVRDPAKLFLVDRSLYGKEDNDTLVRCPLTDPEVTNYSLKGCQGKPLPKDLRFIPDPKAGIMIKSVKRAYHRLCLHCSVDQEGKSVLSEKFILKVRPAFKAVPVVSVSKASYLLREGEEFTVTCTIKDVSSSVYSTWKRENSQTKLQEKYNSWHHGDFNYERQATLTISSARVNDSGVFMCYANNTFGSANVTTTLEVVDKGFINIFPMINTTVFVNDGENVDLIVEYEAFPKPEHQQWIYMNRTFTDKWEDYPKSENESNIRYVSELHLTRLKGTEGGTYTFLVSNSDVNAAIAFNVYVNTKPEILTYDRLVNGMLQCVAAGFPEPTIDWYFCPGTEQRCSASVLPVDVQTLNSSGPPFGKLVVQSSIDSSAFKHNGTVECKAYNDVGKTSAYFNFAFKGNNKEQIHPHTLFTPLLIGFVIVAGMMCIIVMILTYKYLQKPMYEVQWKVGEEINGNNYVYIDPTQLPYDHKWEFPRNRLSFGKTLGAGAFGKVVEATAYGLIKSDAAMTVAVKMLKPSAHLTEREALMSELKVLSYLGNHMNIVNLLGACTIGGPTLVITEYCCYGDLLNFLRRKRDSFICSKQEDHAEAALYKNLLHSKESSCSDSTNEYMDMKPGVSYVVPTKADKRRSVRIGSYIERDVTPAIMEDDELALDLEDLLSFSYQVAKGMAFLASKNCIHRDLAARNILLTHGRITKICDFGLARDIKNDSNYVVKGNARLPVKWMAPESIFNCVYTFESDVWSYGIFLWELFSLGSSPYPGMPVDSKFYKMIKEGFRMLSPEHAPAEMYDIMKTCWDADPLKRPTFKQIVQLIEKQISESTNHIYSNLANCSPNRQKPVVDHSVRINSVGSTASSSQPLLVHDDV
# Chain of Tyrosine-protein kinase Lck (Homo sapiens) (P06239 2-509 limits assumed): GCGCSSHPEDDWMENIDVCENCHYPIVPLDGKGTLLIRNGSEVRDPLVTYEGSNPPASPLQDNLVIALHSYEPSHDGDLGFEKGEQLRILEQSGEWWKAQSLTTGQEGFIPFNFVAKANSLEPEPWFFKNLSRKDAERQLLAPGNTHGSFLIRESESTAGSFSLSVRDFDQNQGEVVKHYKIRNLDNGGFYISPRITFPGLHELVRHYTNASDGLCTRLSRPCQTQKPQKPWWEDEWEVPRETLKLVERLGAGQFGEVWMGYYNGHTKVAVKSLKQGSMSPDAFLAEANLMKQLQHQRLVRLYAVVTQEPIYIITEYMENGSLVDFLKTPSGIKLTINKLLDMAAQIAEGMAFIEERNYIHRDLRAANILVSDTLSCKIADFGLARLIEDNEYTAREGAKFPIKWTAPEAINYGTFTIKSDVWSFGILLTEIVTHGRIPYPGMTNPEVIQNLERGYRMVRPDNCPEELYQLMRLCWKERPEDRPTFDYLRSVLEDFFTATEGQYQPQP
# Chain of Mast/stem cell growth factor receptor Kit (Homo sapiens) (P10721 whole entry): as the sequence (P10721 whole entry V560G) above, with G560V counted along it
# Chain of Leukocyte tyrosine kinase receptor (Homo sapiens) (P29376 whole entry): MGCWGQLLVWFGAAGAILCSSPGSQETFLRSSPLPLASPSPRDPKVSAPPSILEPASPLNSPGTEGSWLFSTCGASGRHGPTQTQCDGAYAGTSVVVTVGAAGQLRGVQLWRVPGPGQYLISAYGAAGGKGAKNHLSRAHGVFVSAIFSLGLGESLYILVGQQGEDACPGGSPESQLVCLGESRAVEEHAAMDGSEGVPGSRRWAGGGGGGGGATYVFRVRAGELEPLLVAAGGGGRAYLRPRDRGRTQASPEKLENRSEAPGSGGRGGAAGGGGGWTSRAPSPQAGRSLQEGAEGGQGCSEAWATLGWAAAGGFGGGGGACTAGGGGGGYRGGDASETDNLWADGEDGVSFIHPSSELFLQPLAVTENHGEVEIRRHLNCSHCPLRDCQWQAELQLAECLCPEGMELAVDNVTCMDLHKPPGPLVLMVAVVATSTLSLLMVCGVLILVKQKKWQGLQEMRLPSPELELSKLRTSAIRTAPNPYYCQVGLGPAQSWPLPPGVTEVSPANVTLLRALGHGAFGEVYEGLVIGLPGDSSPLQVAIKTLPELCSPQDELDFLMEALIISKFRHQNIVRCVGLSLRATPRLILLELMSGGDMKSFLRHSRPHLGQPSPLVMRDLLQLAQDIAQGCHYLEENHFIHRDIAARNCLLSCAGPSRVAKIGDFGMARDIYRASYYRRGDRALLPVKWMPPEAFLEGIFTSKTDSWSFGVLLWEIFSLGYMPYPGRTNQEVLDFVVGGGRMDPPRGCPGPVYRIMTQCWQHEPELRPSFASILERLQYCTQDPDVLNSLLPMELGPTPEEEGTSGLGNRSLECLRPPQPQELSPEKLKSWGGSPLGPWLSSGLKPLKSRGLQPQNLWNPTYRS
# Chain of Mast/stem cell growth factor receptor Kit (Homo sapiens), P10721 [T670I] (P10721 whole entry T670I): as the sequence (P10721 whole entry V560G) above, with G560V, T670I counted along it
# Chain of Mast/stem cell growth factor receptor Kit (Homo sapiens), P10721 [D816V] (P10721 whole entry D816V): as the sequence (P10721 whole entry V560G) above, with G560V, D816V counted along it
# Chain of Tyrosine-protein kinase Lyn (Homo sapiens) (P07948 2-512 limits assumed): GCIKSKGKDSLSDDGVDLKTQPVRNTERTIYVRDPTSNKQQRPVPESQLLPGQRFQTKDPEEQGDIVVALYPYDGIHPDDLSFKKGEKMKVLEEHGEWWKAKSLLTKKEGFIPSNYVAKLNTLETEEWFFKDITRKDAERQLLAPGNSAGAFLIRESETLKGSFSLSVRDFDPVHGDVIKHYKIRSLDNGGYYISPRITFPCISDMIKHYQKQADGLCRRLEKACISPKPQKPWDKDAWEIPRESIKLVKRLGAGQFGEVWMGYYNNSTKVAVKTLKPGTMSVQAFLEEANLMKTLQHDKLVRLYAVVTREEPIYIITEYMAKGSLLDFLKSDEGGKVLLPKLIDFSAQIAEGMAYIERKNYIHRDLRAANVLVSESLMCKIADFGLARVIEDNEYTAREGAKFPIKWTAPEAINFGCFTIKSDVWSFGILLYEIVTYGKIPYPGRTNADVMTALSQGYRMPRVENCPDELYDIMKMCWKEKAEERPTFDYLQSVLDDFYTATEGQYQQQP
# Chain of Hepatocyte growth factor receptor (Homo sapiens) (P08581 whole entry): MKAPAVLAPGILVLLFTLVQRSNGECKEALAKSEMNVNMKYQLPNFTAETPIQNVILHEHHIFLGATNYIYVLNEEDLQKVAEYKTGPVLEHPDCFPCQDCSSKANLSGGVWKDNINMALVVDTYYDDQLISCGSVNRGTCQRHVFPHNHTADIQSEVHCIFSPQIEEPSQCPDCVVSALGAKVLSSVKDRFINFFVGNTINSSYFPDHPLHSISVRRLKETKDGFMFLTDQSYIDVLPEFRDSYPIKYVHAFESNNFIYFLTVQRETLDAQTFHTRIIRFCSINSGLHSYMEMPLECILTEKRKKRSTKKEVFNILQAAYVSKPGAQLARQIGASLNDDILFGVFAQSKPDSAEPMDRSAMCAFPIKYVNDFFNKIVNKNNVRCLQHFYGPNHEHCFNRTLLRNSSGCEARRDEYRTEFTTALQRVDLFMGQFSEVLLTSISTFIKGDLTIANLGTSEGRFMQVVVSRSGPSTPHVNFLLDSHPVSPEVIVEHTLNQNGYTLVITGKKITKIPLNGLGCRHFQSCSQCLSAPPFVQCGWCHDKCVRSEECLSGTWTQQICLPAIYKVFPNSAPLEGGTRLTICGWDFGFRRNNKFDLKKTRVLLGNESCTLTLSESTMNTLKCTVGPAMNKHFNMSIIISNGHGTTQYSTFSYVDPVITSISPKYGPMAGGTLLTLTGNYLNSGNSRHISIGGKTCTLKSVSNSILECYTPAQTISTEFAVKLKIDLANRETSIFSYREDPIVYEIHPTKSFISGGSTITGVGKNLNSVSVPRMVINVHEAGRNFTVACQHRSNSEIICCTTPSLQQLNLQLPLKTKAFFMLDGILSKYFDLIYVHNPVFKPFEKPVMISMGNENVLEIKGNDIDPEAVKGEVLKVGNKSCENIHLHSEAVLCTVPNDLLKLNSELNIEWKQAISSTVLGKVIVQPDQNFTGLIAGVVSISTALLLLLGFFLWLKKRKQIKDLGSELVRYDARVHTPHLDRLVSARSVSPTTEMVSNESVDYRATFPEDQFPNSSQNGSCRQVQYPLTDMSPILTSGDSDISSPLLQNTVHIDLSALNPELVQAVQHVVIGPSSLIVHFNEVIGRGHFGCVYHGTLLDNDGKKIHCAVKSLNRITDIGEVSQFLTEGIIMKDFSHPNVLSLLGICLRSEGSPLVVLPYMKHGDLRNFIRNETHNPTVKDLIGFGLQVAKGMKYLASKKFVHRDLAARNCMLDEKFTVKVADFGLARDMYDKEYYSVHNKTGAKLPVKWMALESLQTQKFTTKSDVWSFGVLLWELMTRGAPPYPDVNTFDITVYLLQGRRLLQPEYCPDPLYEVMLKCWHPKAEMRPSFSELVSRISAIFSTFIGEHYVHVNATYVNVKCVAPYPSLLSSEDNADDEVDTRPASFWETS
SMILES,inhibition [1],inhibition [2],inhibition [3],inhibition [4],inhibition [5],inhibition [6],inhibition [7],inhibition [8],inhibition [9],inhibition [10],inhibition [11],inhibition [12],inhibition [13],inhibition [14],inhibition [15],inhibition [16],inhibition [17],inhibition [18],inhibition [19],inhibition [20]
Nc1nccc(-c2c(-c3ccc(F)cc3)ncn2CCCN2CCOCC2)n1,11.4%,5.23%,5.35%,5%,0.35%,-0.56%,1.5%,2.05%,7.4%,2.33%,2.3%,5.23%,9.61%,2.71%,5.84%,0.72%,2.2%,3.68%,5.4%,0.89%
COC(=O)Nc1nc2cc(Oc3ccc(NC(=O)Nc4cccc(Br)c4)cc3)ccc2[nH]1,100%,2.97%,4.47%,33%,56.8%,69.5%,86.4%,5%,10.5%,3.48%,3.57%,9.62%,15.2%,7.97%,13.8%,1.37%,3.46%,3.78%,6.03%,22.3%
CC(C)c1ccc(Nc2nccc(-c3cnn4ncccc34)n2)cc1,95.5%,2.6%,4.42%,19.5%,81.3%,17.7%,64%,1.2%,3.47%,2.91%,10.6%,4.07%,7.45%,2.28%,4.7%,1.42%,7.98%,4.89%,13.5%,3.14%
Oc1cccc(-c2nc(-c3ccccc3)[nH]c2-c2ccncc2)c1,8.38%,-0.23%,6.52%,2.52%,3.34%,1.61%,3.96%,4.47%,17.7%,3.98%,7.05%,9.9%,31.3%,6.99%,25.4%,1.35%,6.42%,6.73%,11.1%,4.05%
Cc1ccc2c(c1)/C(=N/Nc1ccc(S(N)(=O)=O)cc1)C(=O)N2,80.1%,-0.66%,-3.04%,3.2%,54.4%,1.27%,24.4%,1.15%,3.66%,0.21%,1%,0.12%,4.93%,0.75%,4.77%,-1.4%,1.27%,1.07%,4.08%,2.69%
C[C@@H](Oc1cc(-n2cnc3ccc(OCC4CCN(C)CC4)cc32)sc1C(N)=O)c1ccccc1C(F)(F)F,0.09%,-2%,-1.63%,-0.04%,0.36%,2.2%,4.85%,5.2%,33.8%,-0.86%,3.18%,1.14%,18.9%,1.52%,16.5%,-0.95%,6.99%,2.85%,9.84%,41.3%
O=C1Nc2ccc(-c3cccnc3)cc2C1=Cc1cc(Br)c(O)c(Br)c1,3.66%,3.44%,2.96%,3.51%,0.52%,0.16%,2.16%,3.31%,13.2%,4.94%,23%,2.95%,11.1%,1.54%,9.06%,1.25%,2.23%,2.89%,5.75%,3.42%
COc1cc(Nc2nccc(-c3cnn4ncccc34)n2)cc(OC)c1,97.3%,1.93%,9.04%,80.7%,98.1%,65.2%,92.5%,2.75%,19.2%,4.41%,34.1%,3.81%,29.3%,2.46%,23.6%,1.07%,16.6%,4.01%,14.4%,6.23%
NS(=O)(=O)c1ccc(N/N=C2\C(=O)Nc3ccc(Cl)cc32)cc1,89.8%,1.33%,3.24%,5.37%,41.2%,2.89%,30.3%,1.35%,3.7%,3.2%,4.81%,4.69%,8.22%,1.56%,6.78%,1.61%,1.21%,7.96%,7.49%,4.35%
Cc1cc(O)cc(C)c1/C=C/c1cncc(C(=O)N(C)C)c1,8.58%,0.33%,1.49%,2.61%,1.57%,5.07%,4.85%,3.69%,8.38%,2.93%,3.38%,4.08%,7.54%,3.61%,6.35%,1.7%,8.23%,1.87%,10.9%,8.6%
Cc1ccc(NC(=O)CC2CC2)cc1-c1ccc(C(=O)NCC2CC2)cc1,5.34%,4%,3.9%,2.39%,3.24%,1.38%,2.75%,1.18%,3.82%,4.18%,4.25%,6.32%,7.19%,4.03%,6.24%,0.96%,1.85%,7.51%,9%,2.1%
CCn1c(-c2nonc2N)nc2c(C#CC(C)(C)O)nc(OCCNC)cc21,6.66%,4.65%,3.95%,0.61%,3.65%,-4.02%,4.6%,2.55%,2.44%,5.09%,4.95%,5.06%,5.53%,2.97%,3.02%,2.03%,2.24%,4.48%,0.4%,1.71%
[O-][S+]1CCN(Cc2ccc(-c3ccc4ncnc(Nc5ccc(OCc6ccccc6)c(Cl)c5)c4c3)o2)CC1,0.65%,-2.21%,-2.37%,4.79%,4.66%,-1.31%,-1.84%,1.46%,5.8%,2.41%,7.75%,1.18%,6.07%,-1.3%,3.42%,7.08%,48.2%,3.11%,5.04%,1.43%

# Source: ChEMBL document CHEMBL1961873, “Compounds: GSK PKIS; Assays: Nanosyn kinase panel” (2012)
